The values that follow come from ChEMBL document CHEMBL1157539, “Thousands of chemical starting points for antimalarial lead identification” (Nature, 2010).

What all share (assay type): functional
Assay [1] relates to Plasmodium falciparum. The experiment in a line: GSK_TCMDC: Inhibition of Plasmodium falciparum 3D7 in whole red blood cells, using parasite LDH activity as an index of growth. Test compounds present at 2uM.
The test system of assay [2] is Plasmodium falciparum. The assay can be described thus: GSK_TCMDC: Inhibition of Plasmodium falciparum Dd2 in whole red blood cells, using parasite LDH activity as an index of growth. Test compounds present at 2uM.
The subject of the next assay is HepG2. The assay can be described thus: GSK_TCMDC: Percent inhibition of human HepG2 cell line. Test compounds present at 10uM.

As usually defined, the Inhibition is the change of the read-out against control, counted positive when it falls. A lower Inhibition goes with little suppression. Take `Cc1noc(C)c1-c1cccc(CNCc2cccc(-c3ccc(-c4nc5ccccc5[nH]4)cc3)c2)c1.O=C(O)C(F)(F)F`: the Inhibition is reported as 100% in the assay on Plasmodium falciparum [1], 76% in the assay on Plasmodium falciparum [2] and 27% in the assay on HepG2.
As to `CC1CCN(c2nc(C(=O)NCCc3ccc(Cl)c(Cl)c3)c(C(C)C)s2)CC1.O=C(O)C(F)(F)F`, the values for the Inhibition with Plasmodium falciparum [1], in the assay with Plasmodium falciparum [2] and in the assay with HepG2 were 88%, 38% and 0%, respectively.
On to `OCCN1CCN(c2ccc(Nc3ccnc4cc5ccccc5cc34)cc2)CC1`, for which the figures for the Inhibition in the assay with Plasmodium falciparum [1], in the assay with Plasmodium falciparum [2] and in the assay with HepG2 were 100%, 100% and 98%, respectively.
Turning to `COc1ccc(NC(=O)NC2CCN(c3ccnc4cc(Cl)ccc34)C2)cc1.O=C(O)C(F)(F)F` (stereo not drawn), the Inhibition in the assay with Plasmodium falciparum [1] was 100%; in the assay with Plasmodium falciparum [2], 69%; in the assay on HepG2, 10%.
Consider `Nc1c2ccccc2nc2ccc(-c3ccccc3)cc12`, for which the figures for the Inhibition with Plasmodium falciparum [1], in the assay on Plasmodium falciparum [2] and with HepG2 were 100%, 99% and 100%, respectively.
Turning to `COc1ccc(CNC(=O)c2cnc3cc(-c4c(C)noc4C)ccc3c2Nc2ccccc2C(C)(C)C)cc1.Cl`, the Inhibition is 99% in the assay on Plasmodium falciparum [1], 69% with Plasmodium falciparum [2] and 9% in the assay with HepG2.
In the case of `CC(Cc1ccc(COc2ccc(CC(CO)NCCc3cccc(Cl)c3)cc2)cc1)NCCc1cccc(Cl)c1.Cl` (stereo not drawn), the Inhibition in the assay on Plasmodium falciparum [1] was 100%; in the assay with Plasmodium falciparum [2], 86%; with HepG2, 99%.
In the same order, the values of `CS(=O)(=O)c1ccc(CCNCc2ccc(-c3ccc(CN(C(=O)C4CCCC4)C4CCN(Cc5ccccc5)CC4)cc3)nc2)cc1.O=C(O)C(F)(F)F` are 91%, 20% and 24%.
Turning to `CCCCCN1CCC(NC(=O)c2ccc(C(=O)Nc3ccc(C(C)C)cc3)cc2)C1.O=C(O)C(F)(F)F` (stereo not drawn), the Inhibition with Plasmodium falciparum [1] worked out at 95%; with Plasmodium falciparum [2], 17%; with HepG2, 38%.
As for `Cc1cc(CN2CCC(N3CC(c4ccccc4)(c4ccccc4)OCC3=O)C2)ccc1O.O=C(O)C(F)(F)F` (stereo not drawn), the Inhibition amounted to 89% in the assay with Plasmodium falciparum [1], 52% in the assay on Plasmodium falciparum [2] and 3% in the assay with HepG2.
With `Cc1[nH]c(C)c(-c2ccc(CCc3ccc(C(F)(F)F)cc3)nc2)c(=O)c1Cl`, the Inhibition amounted to 97% in the assay on Plasmodium falciparum [1], 97% with Plasmodium falciparum [2] and 24% with HepG2.
`c1ccc(N2CCN(c3cc(-c4cccnc4)nc(-c4ccncc4)n3)CC2)nc1`: the Inhibition in the assay with Plasmodium falciparum [1] is 99%; in the assay on Plasmodium falciparum [2] it was 22%; in the assay with HepG2, 22%.
With `CCN(CC)C(C)(C)CN(Cc1ccc(-c2ccc(C(F)(F)F)cc2)cc1)C(=O)Cn1c(CCc2cccc(F)c2F)nc(=O)c2ccccc21.O=C(O)C(O)C(O)C(=O)O`, the Inhibition in the assay on Plasmodium falciparum [1] is recorded as 91%; in the assay with Plasmodium falciparum [2], 79%; in the assay on HepG2 it was 53%.
Take `COc1cc(-c2cc3cc(Cl)c(Cl)cc3[nH]2)ccc1C(=O)NC1CCN(Cc2ccccc2)CC1.O=C(O)C(F)(F)F`: the values for the Inhibition in the assay with Plasmodium falciparum [1], in the assay on Plasmodium falciparum [2] and in the assay on HepG2 were 100%, 100% and 12%, respectively.
As to `CCN(CCCN1CCCCC1)c1cc(C)nc(Nc2cccc(C(F)(F)F)c2C)n1.O=C(O)C(F)(F)F`, the Inhibition in the assay with Plasmodium falciparum [1] amounted to 99%; in the assay with Plasmodium falciparum [2] it was 37%; in the assay with HepG2, 57%.
Turning to `Cc1ccc(Nc2ccnc(Nc3ccc4c(c3)CS(=O)(=O)C4)n2)cc1O.Cl`, the Inhibition is listed as 100% in the assay on Plasmodium falciparum [1], 76% with Plasmodium falciparum [2] and 82% with HepG2.
As to `CCCC(=O)Nc1ccc(OCCCCN(CC(C)(C)C)c2ccc(C#N)c(C(F)(F)F)c2)cc1`, the Inhibition is 83% in the assay with Plasmodium falciparum [1], 69% with Plasmodium falciparum [2] and 9% with HepG2.
For `CCOCc1cnc(C)nc1NCC(=O)c1c(C)[nH]c2cc(C)ccc12.I`, in that order: 89%, 76% and 8%.
Turning to `Cc1ccc(C)c2sc(N3CCN(C(=O)c4ccc([N+](=O)[O-])o4)CC3)nc12`, the Inhibition stood at 96% with Plasmodium falciparum [1], 89% in the assay with Plasmodium falciparum [2] and 0% in the assay on HepG2.
For `COc1ccc2nccc([C@@H](O)CN3CCC(NCCOc4cccc(C(F)(F)F)c4)CC3)c2c1.O=C(O)C(=O)O`, the Inhibition with Plasmodium falciparum [1] is reported as 100%; in the assay with Plasmodium falciparum [2], 74%; with HepG2, 16%.
Turning to `O=C(NC1CCCCC1)N(Cc1ccc(-c2cccc(CNC3CCCC3)c2)cc1)C1CCN(Cc2ccccc2)CC1.O=C(O)C(F)(F)F`, the Inhibition in the assay with Plasmodium falciparum [1] stood at 95%; with Plasmodium falciparum [2] it was 59%; in the assay with HepG2, 52%.
Consider `CSc1ccc(CN2CCC(NC(=O)c3ccc(-c4ccc(N(C)C)cc4)s3)CC2)cc1.O=C(O)C(F)(F)F`, for which the values for the Inhibition in the assay on Plasmodium falciparum [1], in the assay with Plasmodium falciparum [2] and in the assay on HepG2 were 86%, 26% and 30%, respectively.
In the same order, the values of `O=C(Nc1ccc(-c2nc3ccccc3[nH]2)cc1)c1cccc(S(=O)(=O)N2CCCC2)c1` are 100%, 64% and 0%.
Regarding `COc1cc(Nc2ccc3cc(S(=O)(=O)N4CCCCC4C)ccc3n2)cc(OC)c1OC` (stereo not drawn), the Inhibition in the assay with Plasmodium falciparum [1] worked out at 88%; with Plasmodium falciparum [2] it was 78%; with HepG2 it was 0%.
As to `O=C(Nc1ccccc1)N(Cc1ccccc1-c1cccc(CNC2CCCC2)c1)C1CCN(Cc2ccccc2)CC1.O=C(O)C(F)(F)F`, the Inhibition in the assay on Plasmodium falciparum [1] is 100%; with Plasmodium falciparum [2], 84%; with HepG2 it was 36%.
For `O=C(O)C(F)(F)F.OCC1CCN(Cc2cccc(-c3ccc(-c4nc5cc(C(F)(F)F)ccc5[nH]4)cc3)c2)CC1`, the Inhibition with Plasmodium falciparum [1] was 100%; in the assay with Plasmodium falciparum [2] it was 95%; in the assay with HepG2, 25%.
For `CCc1cn2c3c(cc(C(=O)N[C@@H](Cc4ccccc4)[C@H](O)CNCCOC)cc13)N(C)S(=O)(=O)CC2.O=CO`, in that order: 98%, 56% and 7%.
`O=C(Nc1cccc(OC2CCN(Cc3ccccc3)CC2)c1)c1ccc([N+](=O)[O-])cc1.O=C(O)C(F)(F)F`: the figures for the Inhibition in the assay with Plasmodium falciparum [1], in the assay on Plasmodium falciparum [2] and in the assay on HepG2 were 100%, 2% and 6%, respectively.
Turning to `Cc1ccc2c(OCCN3CCC(Cc4ccc5c(c4)NC(=O)CO5)CC3)cc(F)cc2n1.Cl`, the results for the Inhibition with Plasmodium falciparum [1], in the assay with Plasmodium falciparum [2] and with HepG2 were 89%, 21% and 24%, respectively.
In the same order, the values of `COCCNCc1ccc(-c2ccc(CNC3CCN(Cc4ccccc4)CC3)cc2)cc1.O=C(O)C(F)(F)F` are 100%, 61% and 22%.
In the same order, the values of `Cc1ccc(Nc2nc(C)cc(NC3CCN(C)CC3)n2)cc1` are 100%, 21% and 14%.
Take `CCCCCCCCOc1ccc(N2C(N)=NC(N)=NC2(C)C)cc1.Cl`: the Inhibition was 100% in the assay on Plasmodium falciparum [1], 0% with Plasmodium falciparum [2] and 31% with HepG2.
`CCOc1cccc(C(=O)Nc2cccc(CN3CCCN(Cc4cccc(O)c4)CC3)c2)c1.O=C(O)C(F)(F)F`: the Inhibition is given as 85% in the assay on Plasmodium falciparum [1], 18% in the assay on Plasmodium falciparum [2] and 17% with HepG2.
For `Cc1nnsc1C(=O)Nc1cccc(-c2ccc(-c3nc4cc(C(F)(F)F)ccc4[nH]3)cc2)c1`, in that order: 99%, 97% and 62%.
Consider `CCCC(C)Nc1nc(C)cc(NCCC(=O)Nc2ccc(OC)cc2)n1.O=C(O)C(F)(F)F` (stereo not drawn), for which the Inhibition amounted to 97% in the assay on Plasmodium falciparum [1], 2% in the assay on Plasmodium falciparum [2] and 12% in the assay on HepG2.
`COc1ccc2[nH]ccc(=NN=Cc3cccnc3)c2c1`: the Inhibition turned out to be 100% with Plasmodium falciparum [1], 84% with Plasmodium falciparum [2] and 0% with HepG2.
On to `Cc1ccc(C(=O)NC2C(=O)NC2c2ccccc2)c(C)c1` (stereo not drawn), for which the Inhibition is reported as 90% in the assay on Plasmodium falciparum [1], 0% in the assay with Plasmodium falciparum [2] and 7% in the assay on HepG2.
`Cc1cc(-c2ccc(NC(=O)N3CCc4cc(Br)c(N5CCN(C)CC5)cc43)cc2)ccc1C#N`: the Inhibition turned out to be 99% in the assay with Plasmodium falciparum [1], 56% with Plasmodium falciparum [2] and 100% in the assay with HepG2.
`O=C(O)C(F)(F)F.OCC1CCN(Cc2cccc(-c3ccc(-c4nc5cc(C(F)(F)F)ccc5[nH]4)s3)c2)CC1`: the Inhibition is recorded as 99% in the assay on Plasmodium falciparum [1], 90% in the assay with Plasmodium falciparum [2] and 0% in the assay with HepG2.
With `Cc1cc2nc(-c3ccc(OCC(=O)NCc4cccc(C(F)(F)F)c4)cc3)[nH]c2cc1C`, the figures for the Inhibition in the assay with Plasmodium falciparum [1], with Plasmodium falciparum [2] and in the assay on HepG2 were 94%, 1% and 4%, respectively.
Consider `Cc1cc2ccc(-c3cccc(CN)c3)cc2nc1N.Cl`, for which the Inhibition turned out to be 100% with Plasmodium falciparum [1], 1% with Plasmodium falciparum [2] and 0% in the assay with HepG2.
For `CCCC1(C)CSc2ccccc2C(c2ccccc2)N1` (stereo not drawn), in that order: 87%, 2% and 60%.
For the molecule `CN1CCC(C(=O)Nc2ccc(-c3ccc(-c4nc5ccccc5[nH]4)cc3)cc2)CC1`, the Inhibition in the assay on Plasmodium falciparum [1] was found to be 100%; in the assay with Plasmodium falciparum [2], 94%; in the assay on HepG2, 28%.
As for `Cl.NC(=O)c1cccc(Nc2nccc(Nc3ccc(Oc4cccc(Cl)c4)c(Cl)c3)n2)c1`, the Inhibition in the assay on Plasmodium falciparum [1] was 93%; in the assay with Plasmodium falciparum [2] it was 12%; with HepG2, 0%.
As to `COc1cc2c(Nc3ccc(NC(=O)c4ccccc4)cc3)ncnc2cc1OCCCN1CCOCC1`, the Inhibition stood at 99% in the assay on Plasmodium falciparum [1], 93% in the assay with Plasmodium falciparum [2] and 14% with HepG2.
As for `COc1ccc2[nH]ccc(=NN=Cc3cccc(F)c3)c2c1`, the values for the Inhibition with Plasmodium falciparum [1], in the assay with Plasmodium falciparum [2] and in the assay on HepG2 were 100%, 65% and 13%, respectively.
Take `CC(C)c1ccc(O)cc1Nc1ccnc2ccc(C(F)(F)F)cc12`: the Inhibition was 97% in the assay with Plasmodium falciparum [1], 90% with Plasmodium falciparum [2] and 6% with HepG2.
With `O=C(NC1CCN(c2ccnc3cc(Cl)ccc23)C1)c1ccc(F)cc1.O=C(O)C(F)(F)F` (stereo not drawn), the Inhibition is 94% with Plasmodium falciparum [1], 97% in the assay with Plasmodium falciparum [2] and 26% in the assay with HepG2.
In the same order, the values of `N=C(N)Nc1nc(-c2cccc(NC(=O)Cc3ccccc3)c2)cs1` are 99%, 9% and 1%.
For `O=C(CCC1CCCC1)N(Cc1ccc(-c2ccc(CNCCc3ccccn3)cc2)cc1)CC1CCCCN1.O=C(O)C(F)(F)F` (stereo not drawn), the Inhibition in the assay on Plasmodium falciparum [1] is given as 95%; in the assay with Plasmodium falciparum [2] it was 69%; with HepG2, 32%.
As for `O=C(N[C@@H](CC1CCCCC1)C(=O)NCc1cccc2ccccc12)c1ccc(O)c(-c2ccc(Cl)c(Cl)c2)c1`, the Inhibition is 97% in the assay with Plasmodium falciparum [1], 99% in the assay on Plasmodium falciparum [2] and 0% with HepG2.
As for `COc1cc2nc(NCc3cccc(CNC(=O)c4ccc(-c5ccc(C(C)=O)cc5)cc4)c3)nc(N)c2cc1OC.O=C(O)C(F)(F)F`, the values for the Inhibition in the assay on Plasmodium falciparum [1], with Plasmodium falciparum [2] and with HepG2 were 100%, 72% and 32%, respectively.
In the case of `O=C(Nc1ccsc1)Nc1cccc(-c2cccc(-c3nc4cc(F)ccc4[nH]3)c2)c1`, the Inhibition amounted to 100% in the assay on Plasmodium falciparum [1], 41% in the assay on Plasmodium falciparum [2] and 46% in the assay on HepG2.
In the same order, the values of `CCCc1cc(Cc2cnc(N)nc2N)cc(CCC)c1OCCCCC(=O)OC` are 94%, 0% and 0%.
In the same order, the values of `CCCNCc1ccc(-c2ccc(CN(CCOC)C(=O)Cc3cccnc3)cc2)nc1.O=C(O)C(F)(F)F` are 92%, 13% and 10%.
On to `O=C(NCc1ccc(F)cc1)Nc1cccc(-c2ccc(-c3nc4cc(F)ccc4[nH]3)cc2)c1`, for which the Inhibition amounted to 100% in the assay on Plasmodium falciparum [1], 96% in the assay with Plasmodium falciparum [2] and 7% in the assay on HepG2.
